High-throughput results from PubChem.
CHX counter – counter-screen hit for Shiga toxin inhibitors, cycloheximide; cell reporter, cycloheximide protein synthesis inhibition counterscreen; max response, %; actives 12% (n = 300,000); AID 2314; in the data active means max response mostly above about 13%, no sharp cut-off; inactive means mostly below about 14%; further: read at 38.3 µM for the half of the compounds with a filed dose; 0% is about no effect
Pf growth 48h – P. falciparum growth inhibition at 48 hours (one generation); P. falciparum luciferase growth in erythrocytes, 48 h; Potency, µM (top dose mostly 28.7 µM), for inactives: at the highest dose activity change, negative = inhibition, most hits filed as inhibitors; actives 5.9% (n = 310,000); AID 504832; further: potency means the concentration at half of the fitted maximal effect; on the % scale 0 is the no-effect control and ±100 the full control effect
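A one-generation exposure of luciferase-tagged malaria parasites in RPMI 1640/Albumax erythrocyte culture, 37 C and 5% CO2. Inhibition is inferred from decreased luminescence after adding detection reagent.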
Giardia FBPA inh – Giardia lamblia aldolase inhibition | A8B2U2 | purified Giardia FBPA | Potency, µM (titrated, usually from 59.6 µM), for inactives: at the top dose activity, negative = inhibition, most hits filed as inhibitors | actives 0.71% (n = 290,000) | AID 2451; further: potency means the concentration at half of the fitted maximal effect; on the % scale 0 is the no-effect control and ±100 the full control effect; nearly all actives have a fitted effect of over 55% in size
Target sequence (A8B2U2 whole entry, looked up): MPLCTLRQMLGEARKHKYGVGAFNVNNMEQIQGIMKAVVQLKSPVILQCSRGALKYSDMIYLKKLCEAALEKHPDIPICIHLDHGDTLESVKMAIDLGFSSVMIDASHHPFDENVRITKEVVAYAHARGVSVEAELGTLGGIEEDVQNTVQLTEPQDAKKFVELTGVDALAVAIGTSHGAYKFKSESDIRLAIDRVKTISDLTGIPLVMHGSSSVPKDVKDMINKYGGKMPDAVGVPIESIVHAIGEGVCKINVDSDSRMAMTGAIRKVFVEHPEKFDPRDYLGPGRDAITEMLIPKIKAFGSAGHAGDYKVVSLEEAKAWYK
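40 nM FBPA preincubated 10 min at RT with compound (up to 57.5 uM final), then substrate plus GAPDH/TPI/NAD/arsenate coupling and diaphorase/resazurin added. Fluorescence read after 20 min at RT, 525/598 nm.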
NS1 function inh – blocks influenza NS1 protein function. Potency, µM (titrated, usually from 46.1 µM), for the others: top-dose activity, positive = more growth. actives 0.4% (n = 270,000); calls by dose curve; further: potency means the concentration at half of the fitted maximal effect; actives are rising curves; nearly all actives have a fitted effect of over 50% in size
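Compounds were scored for reversing the slow growth caused by influenza A NS1 in S. cerevisiae, measured by optical density at 600 nm. Assay medium contained 2% galactose at pH 6.0; NS1-free yeast of the same strain were the positive control.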
Pf growth 96h – P. falciparum growth inhibition at 96 hours | P. falciparum luciferase reporter growth, 96 h | Potency, µM (titrated, usually from 28.7 µM), without a hit: top-dose activity change, negative = inhibition, actives largely listed as inhibitors | actives 6.9% (n = 320,000) | AID 504834; further: potency means the concentration at half of the fitted maximal effect; on the % scale 0 is the no-effect control and ±100 the full control effect
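Parasite growth measured via integrated firefly luciferase reporter in P. falciparum. Infected erythrocytes at 2% hematocrit, 0.05% parasitemia final were treated 96 hours at 37 C under 5% CO2, and luminescence was read.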
Shiga toxin inh – blocks Shiga toxin action in Vero cells | actives 9.2% (n = 290,000) | inhibition, % at 38.7 µM | Vero cells, Shiga toxin protein synthesis inhibition reporter | AID 2315; in the data active means inhibition mostly above about 28%, no sharp cut-off; inactive means mostly below about 43%; further: 0% is about no effect
Active calls of the source: *; ? = inconclusive; . = no result shown; [ ] = remark or other dose. In the library only some 21% were active in any assay of this set; here they are far more common. Unless noted, the call rests on the fitted dose curve; in most records, active means well fitted curve in the direction sought with a large enough effect; inconclusive means small, poorly fitted or top-dose-only effect, or another doubt; inactive means no such curve, though single readings can be large; an effect the other way counts as inactive or inconclusive.

SMILES	CHX counter	Pf growth 48h	Giardia FBPA inh	NS1 function inh	Pf growth 96h	Shiga toxin inh
Cc1nc(-c2ccc(F)cc2)c(CC(=O)N2CCN(S(=O)(=O)c3cccc([N+](=O)[O-])c3)CC2)s1	.	9.3µM*	.	.	12µM*	.
N#C/C(=C\c1ccccc1)C(=O)N(c1ccccn1)C1CCCCC1	-6	-29%	0%	-44%	?	9
O=S(=O)(c1ccc(Oc2ccc(Cl)cc2)c(S(=O)(=O)N2CCCCC2)c1)N1CCCCC1	-3	4.7µM*	-1%	?	.	-12
COc1ccc(NC(=O)c2cc(-c3ccco3)nc3ccccc23)cc1S(=O)(=O)N1CCOCC1	-1	?	?	?	?	10
NNC(=O)CN1C(c2ccc(Br)cc2)=Nc2ccc(Br)cc2C1c1ccccc1 (stereo not given)	-2	10µM*	-30%	22%	?	-10
CN1CCCN(Cc2ccc(Cl)cc2Cl)CC1	-1	.	20µM*	-2%	-26%	-10
CCOc1ccc(NC(=O)CNC(=O)c2nn(-c3ccc(OC)c(OC)c3)c(=O)c3ccccc23)cc1	2	-3%	8%	12%	?	39
CCc1cc(-c2nc(N)ncc2-c2ccc(Br)cc2)c(O)cc1OC	-2	-4%	-8%	-1%	19%	-14
Cc1[nH][nH]c(=O)c1C(c1ccc(-c2ccccc2C(=O)O)o1)c1c(C)[nH][nH]c1=O	1	-9%	7.9µM*	.	417%	26
COCC(=O)N1CCC(Oc2ccc(C(=O)N(C)Cc3nccs3)cc2)CC1	1	3%	.	-2%	-17%	-8
COc1ccc(C2C=C(c3ccc(C)cc3)Nc3ncnn32)cc1 (stereo not given)	14	12µM*	-20%	-141%	-4%[5.75 µM]	18
Nc1c(C(=O)Nc2ccccc2)sc2nc3c(c(-c4ccco4)c12)CCC3	19*	?	1%	26%	?	48*
COc1ccc(CN2C(=O)C(Cc3ccccc3)Nc3ncnc(N4CCc5ccccc5C4)c32)cc1 (stereo not given)	.	7.4µM*	.	.	5.2µM*	.
C=CCNC(=O)/C=C/c1cccs1	5	27%	2%	.	45%	11
Cc1ccc(C(=O)OCc2c(C)noc2C)cc1NC(=O)c1ccco1	-4	-77%	10%	-5%	10µM*	16
COc1ccc(S(=O)(=O)N(C)c2ccc(C(=O)Nc3ccccc3C(=O)N3CCOCC3)cc2)cc1OC	0	12µM*	.	-11%	?	-6
Cn1cccc1C(=O)N1CCC2(CCCN(c3cccc(-c4ccccc4)c3)C2)CC1	.	.	-2%	.	.	.
Cc1cccc(NNC(=O)C(=O)NNc2cccc(C)c2)c1	14	-17%	-6%	-4%	-24%	24
O=C(c1ccccc1)c1ccc2c(c1)OCCOCCOCCOCCO2	8	18%	10%	4%	5%	22
O=C(NCc1ccccc1Cl)C1CCN(S(=O)(=O)c2ccc(F)cc2)CC1	-3	20%	6%	-3%	31%	4
C[C@H](CCC(=O)O)[C@H]1CC[C@@H]2[C@@H]3CC[C@H]4C[C@@H](O)CC[C@@]4(C)[C@@H]3C[C@H](O)[C@@]21C	.	.	.	6%	.	.
Cc1noc(C)c1-c1ccc2ncnc(NCc3cccs3)c2c1	.	.	-4%	.	.	.
COc1ccc(C2=C(C=Nc3c(C)n(C)n(-c4ccccc4)c3=O)C(c3ccccc3C)c3ccccc3O2)cc1OC (stereo not given)	4	0.33µM*	-2%	?	.	-4
CC[C@H](C)C(N)C(=O)O (stereo not given in full)	-2	.	-2%	.	.	-4
CCC(=O)N1CCc2cc(Br)cc(S(=O)(=O)NCCN3CCCCC3CC)c21 (stereo not given)	1	?	6%	4%	?	-7
SMILES	CHX counter	Pf growth 48h	Giardia FBPA inh	NS1 function inh	Pf growth 96h	Shiga toxin inh
CN(C(=O)c1cc2c(s1)-c1ccccc1S(=O)(=O)C2)c1ccccc1F	11	?	7%	-3%	?	2
Cc1csc(NC(=O)c2ccoc2C)n1	49*	86%	2%	-3%	8%	64*
CCCC(=O)Oc1ccc(C2NC(=O)c3ccccc3O2)cc1 (stereo not given)	1	1%	6%	8%	-27%	.
Cn1c(=O)c(=O)n(C)c2cc(N3CCCC3)c(NS(=O)(=O)c3ccc(Cl)cc3)cc21	14	-3%	?	10%	29%	-9
COc1cc(OC)cc(C(=O)Nc2ccc(-n3cnnn3)c(C)c2)c1	22*	106%	-7%	-7%	-11%[5.75 µM]	30*
C(CCc1nnc2c(n1)CCCC2)Cc1nnc2c(n1)CCCC2	.	.	.	2%	.	.
COc1cccc(-c2cc(C(=O)Nc3cnn(Cc4ccc(F)cc4)c3)no2)c1	10	5%	3%	-4%	2.1µM*	10
C/C(=N\NC(=S)NCCc1ccccc1)c1cccc(Br)c1	1	3%	-6%	3%	-32%	13
CN1CCCN(Cc2nc(-c3ccc(Cl)cc3)no2)CC1	29*	27%	-13%	3%	?	35
CCCc1ncc(CN2CCCC(C(=O)Nc3ccc(-c4cccc(OC)c4)cc3)C2)cn1 (stereo not given)	20*	?	-3%	7%	?	15
c1ccc2nc3c(cc2c1)CCCCC3	30*	0%	0%	3%	-21%	44*
Clc1ncc(Cn2cccn2)s1	-2	20%	2%	3%	34%	4
O=C(Nc1ccncc1)c1ccc(F)cc1	8	.	1%	-28%	5.2µM*	4
CCc1ccc(NC(=O)CSc2nc3ccccc3nc2N2CCCCC2)cc1	22*	?	-8%	?	?	14
CC(C)CC(COCc1ccc(F)cc1)N1CCN(C(=O)c2cccc(C(F)(F)F)c2)CCC1=O (stereo not given)	-4	?	-2%	-14%	13µM*	-13
COc1cc(CNCCN2CCOCC2)ccc1OCc1cccc(Cl)c1	6	.	2%	-5%	12µM*	-6
N#Cc1cccc(-c2ccc3ncnc(NCc4cccnc4)c3c2)c1	.	.	-1%	.	.	.
CN(C)c1ccc(NC(=O)Nc2ccc3snnc3c2)cc1	27*	52%	-11%	5%	-25%	45*
N#CCCn1nnc2ccccc21	3	39%	4%	-5%	?	-17
S=C(NCc1ccccc1)N1CCN(C2CCCCC2)CC1	-2	103%	2%	2%	-4%	1
CN(C)c1cc[n+](CC(=O)Nc2c(Cl)cc(Cl)cc2Cl)cc1	-8	-15%	6%	1%	145%	-6
Nn1cnc2scc(-c3ccco3)c2c1=O	-3	28%	10%	-15%	23%	-6
Cc1c(C(=O)NN2CCOCC2)oc2c1ccc1ccccc12	-2	11%	-4%	.	13%	14
COc1ccc(C(=O)CCc2ccccc2)cc1	43*	.	3%	-11%	?	117*
CCOc1ccc(S(=O)(=O)n2ccnc2C)cc1	-2	-7%	1%	?	12µM*	-3
CCn1c(SCC(=O)c2c[nH]c3ccccc23)nc2cc(S(=O)(=O)N3CCOCC3)ccc21	-2	9.3µM*	0%	12%	2.3µM*	-3
